Molecules are shown by their SMILES. Calls of active or inactive are those of the source. Unless noted, no rule for the calls is given here.

Results on 5 compounds are retold here after PubChem BioAssay.

The nature of test [1]: anti-His antibody binders, primary screen, artefact control for SMM control protein annotation, biochemical, small-molecule microarray, 635 nm fluorescence (AID 1128).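 Also: score merges feature fluorescence with signal-to-noise for each printed compound spot.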 The following applies: anti-His Alexa647 antibody binding, higher = more signal.
Test [2] relates to Human papillomavirus type 1a E7 protein (residues 1-88). Description: HPV1a E7 small-molecule binders, primary screen, biochemical, small-molecule microarray, residues 1-88, 635 nm (AID 1129). The note with it: small-molecule microarray binding, fluorescence 635 nm; higher = more signal.
The target in test [3] is Focal adhesion kinase 1 (Homo sapiens) (UniProt Q05397). Description: small-molecule microarray binders of FAK, primary screen, biochemical, 635/667 nm fluorescence, BSA, DTT (AID 1130).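 Also: composite of spot emission at 667 nm and signal to noise over triplicate slides.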 The note with it: PTK2 binding, 635 nm fluorescence, higher = more signal.
Focal adhesion kinase 1 (Homo sapiens), sequence (Q05397 whole entry, looked up): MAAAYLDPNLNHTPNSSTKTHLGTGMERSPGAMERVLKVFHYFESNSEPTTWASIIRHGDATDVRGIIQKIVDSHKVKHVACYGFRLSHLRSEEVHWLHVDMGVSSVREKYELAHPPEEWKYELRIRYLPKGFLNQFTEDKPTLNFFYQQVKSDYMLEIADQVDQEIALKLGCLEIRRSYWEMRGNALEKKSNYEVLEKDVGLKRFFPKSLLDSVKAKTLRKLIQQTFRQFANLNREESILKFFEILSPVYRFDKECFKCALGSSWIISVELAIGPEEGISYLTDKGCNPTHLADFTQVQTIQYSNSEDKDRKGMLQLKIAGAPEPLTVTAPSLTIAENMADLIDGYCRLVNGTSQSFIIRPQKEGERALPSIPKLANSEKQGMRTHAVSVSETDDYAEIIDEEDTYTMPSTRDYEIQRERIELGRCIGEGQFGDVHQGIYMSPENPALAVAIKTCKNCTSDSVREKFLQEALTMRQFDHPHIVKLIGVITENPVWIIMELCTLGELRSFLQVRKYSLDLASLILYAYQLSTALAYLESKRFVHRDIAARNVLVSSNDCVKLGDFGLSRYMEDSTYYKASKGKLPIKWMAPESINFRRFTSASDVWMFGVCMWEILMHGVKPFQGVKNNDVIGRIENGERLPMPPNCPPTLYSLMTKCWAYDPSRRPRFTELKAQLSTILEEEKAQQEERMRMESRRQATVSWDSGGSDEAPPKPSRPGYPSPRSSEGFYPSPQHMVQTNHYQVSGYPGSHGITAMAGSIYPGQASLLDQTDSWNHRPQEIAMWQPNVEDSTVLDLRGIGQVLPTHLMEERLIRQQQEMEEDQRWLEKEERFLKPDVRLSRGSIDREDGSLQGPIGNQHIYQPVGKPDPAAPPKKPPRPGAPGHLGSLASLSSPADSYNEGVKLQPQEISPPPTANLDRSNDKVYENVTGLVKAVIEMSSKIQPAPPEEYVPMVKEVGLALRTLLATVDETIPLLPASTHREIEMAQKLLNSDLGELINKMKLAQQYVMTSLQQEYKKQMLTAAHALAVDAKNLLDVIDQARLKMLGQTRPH
Test [4] deals with Fibrinogen (Alexa647-labelled). The test is described as follows: fibrinogen binders on compound microarrays, profiling panel, artefact control for SMM control-protein annotation, biochemical, small-molecule microarray, 635/667 nm fluorescence (AID 1131).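 Also: z-score merges 667 nm fluorescence with per-spot signal-to-noise over triplicate slides.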 The note with it: fibrinogen-A647 binding fluorescence, higher = more signal.
Test [5] addresses Follistatin (Homo sapiens) (UniProt P19883). The test is described as follows: follistatin binders on small-molecule microarrays, primary screen, biochemical, small-molecule microarray, 635/667 nm fluorescence (AID 1132). The following applies: FST binding, 635 nm fluorescence, higher = more signal.
Test [6] deals with Fibroblast growth factor 2 (Homo sapiens) (UniProt P09038). The test is described as follows: FGF2 binders on small-molecule microarrays, primary screen, biochemical, small-molecule microarray, 635/667 nm fluorescence (AID 1133). The following applies: small-molecule microarray binding, FGF2, fluorescence 635/667; higher = more signal.
Fibroblast growth factor 2 (Homo sapiens), sequence (P09038 whole entry, looked up): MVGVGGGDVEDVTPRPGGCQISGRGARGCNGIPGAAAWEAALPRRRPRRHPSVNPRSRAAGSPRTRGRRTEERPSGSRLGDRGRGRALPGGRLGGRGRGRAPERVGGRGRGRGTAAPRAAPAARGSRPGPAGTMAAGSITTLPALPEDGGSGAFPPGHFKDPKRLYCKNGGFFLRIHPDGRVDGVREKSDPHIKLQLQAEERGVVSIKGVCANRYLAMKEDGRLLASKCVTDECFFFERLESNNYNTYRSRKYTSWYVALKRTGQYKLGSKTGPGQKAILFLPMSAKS
Test [7] is described as follows: mitochondrial membrane potential change in A549 cells, profiling panel, cell-based, JC-1 fluorescence, basal, 24 h, 100 nL (AID 1138).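 Also: A549 lung adenocarcinoma cells under basal conditions with no added stimulus; test concentration not given here.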 The following applies: higher = more signal.
Test [8] deals with Lefty1. Description: Lefty1 binders on small-molecule microarrays, primary screen, biochemical, small-molecule microarray, 635/667 nm fluorescence (AID 1139). The note with it: small-molecule microarray binding, fluorescence 635/667; higher = more signal.
Test [9] concerns wheat germ agglutinin (Triticum aestivum), Alexa647-labelled. Description: wheat germ agglutinin binders on compound microarrays, profiling panel, artefact control for SMM control-protein annotation, biochemical, small-molecule microarray, 635/667 nm fluorescence (AID 1140).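 Also: score merges 667 nm feature emission with signal to noise over triplicate slides.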 The following applies: WGA-A647 binding, 635 nm fluorescence, higher = more signal.
Test [10] has as its target Luciferin 4-monooxygenase (Photinus pyralis) (UniProt P08659). The test is described as follows: firefly luciferase enzyme inhibitors, primary screen, biochemical, luminescence, purified enzyme, 2006 set (AID 1141).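 Also: cell-free assay with purified firefly luciferase at 100 ng per well in PBS; test concentration not given here.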 The note with it: SteadyGlo luminescence, 30 min, higher = more signal, called active from +8 up or from −8 down.
The subject of test [11] is Wnt5a (protein binding on small-molecule microarray). The test is described as follows: Wnt5a binders on small-molecule microarray, primary screen, biophysical, 635/667 nm fluorescence (AID 1142).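 Also: fluorescence read at 667 nm with signal to noise per printed feature.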 The following applies: 635 nm fluorescence, higher = more signal.
Test [12] in a line: cell viability in Huh7 cells, primary screen, cytotoxicity control for HCV replication inhibitor project, CellTiter-Glo luminescence, basal, 48 h (AID 1143).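 Also: Huh7 hepatoma cells carrying a hepatitis C replication reporter with no stimulus; test concentration not given here.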 The note with it: Huh7 HCV replicon, higher = more signal, called active from +8 up or from −8 down.
The nature of test [13]: P. aeruginosa biofilm formation inhibitors, primary screen, PAO1 strain, BacTiter-Glo luminescence, LB-PBS (AID 1144). The following applies: 12 h, higher = more signal.
Test [14] is described as follows: CREB reporter modulators without forskolin, primary screen, cell-based, PC12, CRE-LacZ reporter, unstimulated (AID 1145). The following applies: no forskolin, luminescence, 4.5 h, higher = more signal, called active from +8 up or from −8 down.
Test [15] is described as follows: CREB reporter modulators under forskolin, primary screen, cell-based, PC12, CRE-LacZ reporter, forskolin-stimulated (AID 1146).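 Also: PC12 cells with 6xCRE LacZ reporter stimulated by forskolin 10 µM; beta-galactosidase reporter signal reflecting CREB driven transcription.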 The note with it: luminescence, 4.5 h, higher = more signal, called active from +8 up or from −8 down.
In test [16] the target is Streptavidin (Streptomyces avidinii) (UniProt P22629). Description: streptavidin binders on small-molecule microarray, primary screen, artefact control for SMM compound annotation, biophysical, 635/667 nm fluorescence (AID 1147).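 Also: signal reflects streptavidin binding to arrayed compounds as a control protein.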 The note with it: streptavidin binding, higher = more signal.
Streptavidin (Streptomyces avidinii), sequence (P22629 whole entry, looked up): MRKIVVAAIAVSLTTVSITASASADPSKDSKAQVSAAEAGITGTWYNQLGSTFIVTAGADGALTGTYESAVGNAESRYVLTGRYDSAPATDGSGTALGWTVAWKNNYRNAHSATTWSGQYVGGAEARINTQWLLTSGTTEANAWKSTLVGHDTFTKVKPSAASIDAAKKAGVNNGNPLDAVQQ
Test [17] can be described thus: small-molecule binders of probe aInhba, primary screen, biochemical, small-molecule microarray, 635/667 nm fluorescence (AID 1148).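 Also: score merges 667nm spot fluorescence with signal-to-noise for antibody binding to printed compounds.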 The following applies: higher = more signal.
Test [18] concerns the target Torsin-1A (Homo sapiens) (UniProt O14656). Description: torsin A binders from cell lysate, primary screen, small-molecule microarray, wild-type, 635/667 nm (AID 1149). The note with it: COS7 hTOR1A-WT lysate, 635 nm fluorescence, higher = more signal.
Test [19] shares this target. The test is described as follows: small-molecule binders of mutant TOR1A in lysate, primary screen, cell lysate, small-molecule microarray, COS7 lysate, 635/667 nm fluorescence (AID 1150).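 Also: score pools 667 nm emission and signal to noise measuring lysate protein binding.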 The following applies: COS7 hTOR1A mutant lysate, 635 nm fluorescence, higher = more signal.
For test [20], the system named is Sonic hedgehog protein (Shh). Description: small-molecule binders of Shh protein, primary screen, biochemical, small-molecule microarray, 635/667 nm fluorescence (AID 1151).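 Also: Shh protein binding to compounds spotted on small-molecule microarray slides; score combines spot fluorescence intensity with signal-to-noise across triplicate slides.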 The following applies: small-molecule microarray binding, 635 nm fluorescence; higher = more signal.

Luciferin 4-monooxygenase (Photinus pyralis), sequence (P08659 whole entry, looked up): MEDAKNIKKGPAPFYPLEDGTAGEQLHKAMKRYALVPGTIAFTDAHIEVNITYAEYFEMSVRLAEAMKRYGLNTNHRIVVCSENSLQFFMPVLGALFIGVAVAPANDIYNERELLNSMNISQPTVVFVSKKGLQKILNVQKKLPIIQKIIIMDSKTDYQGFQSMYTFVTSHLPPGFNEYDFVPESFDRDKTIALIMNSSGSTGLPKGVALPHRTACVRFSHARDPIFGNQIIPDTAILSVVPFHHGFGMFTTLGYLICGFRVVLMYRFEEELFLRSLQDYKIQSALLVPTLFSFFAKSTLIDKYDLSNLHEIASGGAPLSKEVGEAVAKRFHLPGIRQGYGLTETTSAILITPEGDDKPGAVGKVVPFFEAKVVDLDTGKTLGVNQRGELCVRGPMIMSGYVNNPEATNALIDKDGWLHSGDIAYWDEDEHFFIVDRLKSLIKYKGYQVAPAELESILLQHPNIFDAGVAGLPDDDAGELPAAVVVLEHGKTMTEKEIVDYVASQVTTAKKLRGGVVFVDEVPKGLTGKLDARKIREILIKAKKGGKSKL
Follistatin (Homo sapiens), sequence (P19883 whole entry, looked up): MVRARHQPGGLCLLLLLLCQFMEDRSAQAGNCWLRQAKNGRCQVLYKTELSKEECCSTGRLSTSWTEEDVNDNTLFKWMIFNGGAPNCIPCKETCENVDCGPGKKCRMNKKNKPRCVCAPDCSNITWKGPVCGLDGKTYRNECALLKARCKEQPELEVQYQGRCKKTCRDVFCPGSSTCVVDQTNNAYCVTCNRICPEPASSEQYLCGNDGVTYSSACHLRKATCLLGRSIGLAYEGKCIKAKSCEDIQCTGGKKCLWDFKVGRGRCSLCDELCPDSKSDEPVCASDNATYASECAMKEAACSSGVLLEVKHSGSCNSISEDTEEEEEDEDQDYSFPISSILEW
Torsin-1A (Homo sapiens), sequence (O14656 whole entry, looked up): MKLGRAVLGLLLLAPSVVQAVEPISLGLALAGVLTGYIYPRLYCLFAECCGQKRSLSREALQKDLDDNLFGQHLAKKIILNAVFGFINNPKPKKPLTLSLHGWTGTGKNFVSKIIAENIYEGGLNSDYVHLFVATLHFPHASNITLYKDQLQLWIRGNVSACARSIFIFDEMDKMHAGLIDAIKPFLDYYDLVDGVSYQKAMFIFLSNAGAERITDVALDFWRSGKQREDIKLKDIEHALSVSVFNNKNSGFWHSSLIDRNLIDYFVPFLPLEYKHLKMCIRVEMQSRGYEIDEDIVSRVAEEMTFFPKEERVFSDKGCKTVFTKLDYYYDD

As for `COC(=O)[C@@]1(Cc2ccc(OC)cc2)[C@H]2c3cc(C(=O)N(C)C)n(CCN4CNCC4=O)c3C[C@H]2CN1C(=O)c1ccccc1`, the composite z-score was 0.492 in test [1]; 0.803 in test [2]; 0.598 in test [3]; 0.151 in [4]; -0.589 in test [5]; -0.294 in [6]. Besides, the composite z-score in test [8] is -0.44; in [9], 0.459; in [11], 0.0523; in [16], 0.494; in test [17], -0.0736; in test [18], -0.322. For the same compound, the composite z-score is -0.502 in [19] and -2.07 in test [20]. Also, the z-score was 1 in test [7]; 2.82 (inactive) in [10]; -0.582 (inactive) in test [12]; 0.726 (inactive) in [13]; -0.754 (inactive) in test [14]; -0.403 (inactive) in test [15].
Take `COC(=O)[C@@]1(Cc2ccc(F)cc2)[C@H]2c3cc(C(=O)N4CCCC4)n(Cc4ccc(C)o4)c3C[C@H]2CN1C(=O)c1ccccc1`: the composite z-score was 1.69 in test [1]; 1.07 in test [2]; 1.05 in test [3]; 0.952 in test [4]; 0.4 in test [5]; -0.708 in test [6]. In addition, the composite z-score in test [8] is 0.181; in test [9], 0.794; in test [11] it was 0.709; in test [16], 1.39; in [17], 0.0108; in test [18], 0.19. For the same compound, the values for the composite z-score in test [19] and in test [20] were 0.322 and -0.704, respectively. For the same compound, the z-score in test [7] was 0.821; in [10], -13.4 (active); in [12] it was -2.77 (inactive); in test [13], 0.82 (inactive); in test [14], -0.182 (inactive); in [15] it was -1.19 (inactive).
In the case of `COC(=O)[C@@]1(Cc2ccc(F)cc2)[C@@H]2[C@@H](CC(=O)[C@H]2CC(=O)C(=O)N(C)C)CN1C(=O)c1ccccc1`, the composite z-score in test [1] is 1.49; in [2], 1.24; in test [3], 0.138; in test [4], 1.01; in test [5], 0.959; in [6], -0.213. Besides, the composite z-score was -0.198 in test [8]; 1.22 in [9]; 0.618 in test [11]; 1.91 in test [16]; 0.242 in [17]; 0.447 in [18]. The composite z-score in [19] was 0.884; in test [20], -0.552. Further, the z-score in test [7] was 0.432; in [10] it was 1.28 (inactive); in test [12], -2.42 (inactive); in [13], 0.215 (inactive); in test [14], 0.576 (inactive); in test [15], 0.245 (inactive).
On to `CN(C)CCCNC(=O)[C@@]1(c2ccc([N+](=O)[O-])cc2)CC(=O)N(C2CCCCC2)[C@@H]1c1ccc(CO)cc1I`, for which the composite z-score in test [1] came out at 1.48; in [2], 1.23; in test [3], 0.634; in [4] it was 0.62; in test [5], 0.336; in test [6], 0.225. In addition, the composite z-score was 0.0773 in test [8]; 0.701 in test [9]; -0.107 in test [11]; 0.71 in test [16]; -0.016 in test [17]; 0.343 in test [18]. The composite z-score came out at 0.306 in test [19] and 0.279 in [20]. Moreover, the z-score in test [7] was -2.36; in test [10] it was -0.907 (inactive); in [12], -5.87 (inactive); in test [13], 0.262 (inactive); in test [14] it was 0.378 (inactive); in [15], 0.519 (inactive).
As to `[N-]=[N+]=NCc1ccccc1[C@H]1OC(c2ccc(OCCCO)cc2)=N[C@@]1(Cc1ccccc1)C(=O)NCc1ccccc1`, the composite z-score was determined as 0.517 in test [1]; 1.17 in test [2]; 0.365 in [3]; 0.954 in test [4]; 1.13 in test [5]; 0.0948 in test [6]. In addition, the composite z-score was -0.352 in [8]; 0.468 in test [9]; 0.348 in [11]; 1.15 in test [16]; -0.466 in [17]; 0.247 in [18]. The composite z-score amounted to 0.714 in test [19] and 0.144 in test [20]. The z-score in test [7] is 1.2; in test [10], -0.658 (inactive); in [12], -3.57 (inactive); in test [13] it was -0.862 (inactive); in test [14] it was -0.0108 (inactive); in [15], -0.157 (inactive).
